PLCb3 inh: PLC-beta3 (human) inhibition, primary screen. Q01970. Purified PLC-beta3, fluorogenic substrate, fluorescence. inhibition, % at 12.2 µM. 370,000 compounds, 0.18% hits. AID 720704; in the data active = inhibition above about 11%;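 note: 0% = median of compound wells on plate and 100% = full blocker control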
ADAM17 inh: inhibits human ADAM17; P78536; recombinant ADAM17, EDANS/DABCYL FRET peptide cleavage; inhibition, % at 6.95 µM; 370,000 compounds, 0.83% hits; AID 720648;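 active = inhibition above the mean of compounds lying between control limits plus 3 SD, set per campaign, cut at about 8.5% in these data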;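 note: 0% = DMSO-only wells as the low control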
HGIII-sPLA2 inh: Blocks human group III sPLA2 activity | Q9NZ20 | QFRET BODIPY PC-A2 liposome hydrolysis, fluorescence | inhibition, % at 12.2 µM | 370,000 compounds, 0.56% hits;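 active = inhibition above mean plus 3 SD of compounds lying within the high and low control bounds, cut at about 19% in these data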;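 note: 0% = median of test compound wells and 100% = no enzyme DMSO wells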
ADAM10 inh: ADAM10 inhibition, QFRET primary screen; inhibition, % at 7 µM; O14672; recombinant ADAM10, EDANS/DABCYL FRET peptide cleavage, 3 h; AID 720582; 370,000 compounds, 0.62% hits;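 active = inhibition above a per-campaign cutoff equal to the mean of compounds falling between control-based bounds plus 3 SD, cut at about 20% in these data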;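 note: 0% = DMSO wells while the 100% control is not disclosed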
PLC-gamma1 inh: inhibitors of human phospholipase C gamma1. P19174. AID 720700. purified PLC-gamma1, fluorogenic substrate, fluorescence. inhibition, % at 12.2 µM. 370,000 compounds, 0.84% hits; in the data active = inhibition above about 9.5%
KLK7 zymogen act: proKLK7 (human) activation, primary screen | activation, % at 7 µM | P49862 | purified proKLK7, EDANS-DABCYL substrate fluorescence; 100% is mature enzyme control, 0% vehicle | 370,000 compounds, 0.9% hits;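 active = activation above the mean of all tested compounds plus 3 SD, computed per campaign excluding outliers beyond control limits, cut at about 13% in these data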
Target sequence (P49862 whole entry, looked up): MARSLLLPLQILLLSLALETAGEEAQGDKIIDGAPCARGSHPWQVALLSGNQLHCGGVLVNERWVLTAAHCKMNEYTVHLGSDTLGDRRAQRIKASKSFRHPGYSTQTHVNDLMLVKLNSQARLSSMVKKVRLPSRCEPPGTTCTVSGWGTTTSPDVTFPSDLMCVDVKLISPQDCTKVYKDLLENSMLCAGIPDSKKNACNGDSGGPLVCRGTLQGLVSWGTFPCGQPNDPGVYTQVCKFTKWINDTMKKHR
KLK7 act conf: confirmation of human kallikrein-7 zymogen activators; purified proKLK7, EDANS-DABCYL substrate fluorescence; scaled: vehicle 0, mature enzyme 100; activation, % at 7 µM; 3,200 compounds, 68% hits; shares compounds with KLK7 zymogen act; AID 686949;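 active = activation, as change over the incubation, above the mean of all tested compounds plus 3 SD, cut at about 13% in these data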
EDANS-DABCYL int: optically interferes with EDANS-DABCYL signal, flagging KLK7 hits; activation, % at 7 µM; 3,200 compounds, 80% hits; EDANS-DABCYL substrate fluorescence interference, no enzyme, 4 h; solvent 0%, active enzyme control 100%; shares compounds with KLK7 zymogen act;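 active = activation above the all-compound mean plus 3 SD, ignoring values outside control-based bounds, cut at about 4.8% in these data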;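 note: value is the 4 h activation minus the activation read at time zero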
EDANS interf: optically interferes with EDANS-DABCYL fluorescence, kallikrein-7 activator counter-screen; 250 compounds, 20% hits; AID 720493; EC50, µM; shares compounds with KLK7 zymogen act; EDANS-DABCYL peptide fluorescence interference, no enzyme;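 active = compounds that raise the fluorescence signal in this interference counterscreen, with EC50 at or below 10 µM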;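 note: intact quenched peptide substrate alone read at 355 nm excitation and 520 nm emission; signal is fluorescence gain from T0 to T4 after four hours at room temperature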
ADAM10 confirm: confirmation of inhibitors of human ADAM10; inhibition, % at 6.95 µM; AID 743208; 2,100 compounds, 1% hits; shares compounds with ADAM10 inh; ADAM10 QFRET peptide cleavage, EDANS fluorescence;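 active = inhibition above about 20% chosen separately for each screening run, limit read from the data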;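 note: 0% = DMSO wells and 100% = marimastat wells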
ADAM17 counter: ADAM17 inhibition, counter-screen for ADAM10 exosite hits. ADAM17 QFRET peptide cleavage, EDANS fluorescence. 2,100 compounds, 0.5% hits. shares compounds with ADAM10 inh. inhibition, % at 6.95 µM. AID 743214;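 active = mean triplicate inhibition above the solvent-only control wells' mean plus 3 SD, cut at about 12% in these data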;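 note: 0% = DMSO wells and 100% = marimastat wells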
* hit, by the source's call; i = inactive; · = no result given. Shown are actives, neighbours in structure and some others; about 3.4% of the full set was active somewhere.

SMILES	PLCb3 inh	ADAM17 inh	HGIII-sPLA2 inh	ADAM10 inh	PLC-gamma1 inh	KLK7 zymogen act	KLK7 act conf	EDANS-DABCYL int	others
O=C(CN1CCOCC1)c1cccc2ccccc12	-5	-1	0	2	-2	-1	·	·
COC(=O)C1=C(c2ccc(OC(F)(F)F)cc2)C[C@@H]2CC[C@H]1N2C(=O)NCc1ccc(F)cc1	1	3	0	15	2	-1	·	·
Cn1c(O)c(/C=C2\C=c3ccccc3=NC2=O)c(=O)n(C)c1=O	-260	-33	-1	-89	-211	13*	14*	12*
Cc1c(C(=O)c2cccc3ccccc23)c2cccc3c2n1[C@H](CN1CCOCC1)CO3	-5	5	-20	20*	-4	0	·	·	ADAM10 confirm=6;ADAM17 counter=1
CCOC(=O)C1(CCCc2ccccc2)CCN(C2CCC2)CC1	3	-2	-1	9	-1	1	·	·
CCOC(=O)c1c(C)n(Cc2ccccc2)c2ccc(OCC(O)Cn3nc(C)cc3C)cc12 (configuration not stated)	-1	12*	-37	33*	2	1	·	·	ADAM10 confirm=9;ADAM17 counter=3
Cc1ccc(Cn2cc(C=O)c(-c3ccc(C)cc3)n2)cc1	-3	1	0	5	0	0	·	·
O=c1[nH]c(=S)n(Cc2ccc(F)cc2)c(O)c1/C=N/N1CCCCC1	-15	1	11	-4	-7	14*	2	1
COc1ccc(/C=C2/C(=O)NC(=S)N(C3CC3)C2=O)cc1CN1C(=O)c2ccccc2C1=O	0	1	1	10	-4	0	·	·
CN(C)[C@@H]1C(=O)C(C(N)=O)=C(O)[C@@]2(O)C(=O)C3=C(O)c4c(O)ccc(Cl)c4[C@@](C)(O)[C@H]3C[C@@H]12	-69	-31	-11	-122	-49	13*	37*	35*
Cc1ccc(/C=C2/Sc3ccc(C(=O)N4CCC5(CC4)OCCO5)cc3NC2=O)cc1	-10	5	-8	7	-7	1	·	·
CC(C)NC1(c2ccccc2)CCCCC1	1	0	0	-4	3	0	·	·
CC(=O)N1CCC2(CC1)CC(=O)c1cc(OCC(=O)N3CCC4(CC3)OCCO4)ccc1O2	i	-354	3	i	i	36*	70*	65*
Cc1cc(OCC(=O)N2CCCN(C)CC2)ccc1Cl	-3	4	-7	4	7	0	·	·
Nc1ccc(N2CCN(Cc3ccccc3Cl)CC2)c(Cl)c1	-6	3	12	22*	-3	0	·	·	ADAM10 confirm=3;ADAM17 counter=1
O=C(CNC(=O)OCc1ccccc1)Nc1ccc(Br)cc1C(=O)c1ccccc1	-2	8	-12	20*	3	0	·	·	ADAM10 confirm=6;ADAM17 counter=2
O=C1NC2NC(=O)N([N+](=O)[O-])C2N1 (configuration not stated)	-1	-2	0	-7	-1	0	·	·
O=C1C=CC(=O)C2C1C1(Cl)C(Cl)=C(Cl)C2(Cl)C1(Cl)Cl (configuration not stated)	0	9	-16	27*	7	1	·	·	ADAM10 confirm=7;ADAM17 counter=3
CC[N+](CC)(CC)CC	1	-2	-5	5	-4	0	·	·
CC(C)NC1C2CCC(CC2)C1(O)c1ccc(Cl)c(Cl)c1 (configuration not stated)	-6	-3	3	-15	-2	0	·	·
O=c1c2ccccc2nc(/C=C/c2ccc(O)cc2)n1-c1cccc(O)c1	-428	-77	-54	-196	-356	214*	207*	78*
COc1ccc2c(c1)[nH]c1c(C)nccc12	i	-336	1	i	i	47*	20*	11*	EDANS interf=i
CCC(c1nnnn1-c1ccc(OC)cc1)N1CCC(n2c(=O)[nH]c3ccccc32)CC1 (configuration not stated)	5	2	1	2	3	0	·	·
CCC(=NCc1ccco1)c1c(O)n(-c2ccc(Cl)cc2)c(=O)[nH]c1=O	-9	-5	7	-2	-3	0	·	·
O=c1ccc2cc(O[C@@H]3O[C@H](CO)[C@@H](O)[C@H](O)[C@H]3O)c(O)cc2o1	i	i	7	i	i	53*	67*	71*
SMILES	PLCb3 inh	ADAM17 inh	HGIII-sPLA2 inh	ADAM10 inh	PLC-gamma1 inh	KLK7 zymogen act	KLK7 act conf	EDANS-DABCYL int	others
COc1c(C=C2C(=O)NC(=O)NC2=O)c(CCN(C)C(=O)c2ccccc2)cc2c1OCO2	-11	-2	2	-15	-9	0	·	·
CN(C)CC1CSCCC1(O)c1ccc(Cl)cc1 (configuration not stated)	3	0	4	4	1	-1	·	·
O=c1c2ccccc2nc(/C=C/c2ccc(O)cc2)n1-c1ccc(O)cc1	-467	-15	-49	-37	-346	26*	14*	2	EDANS interf=>23
CCN1C[C@]2(COC)CC[C@H](O)[C@@]34C5C[C@@H]6[C@@H](OC)C[C@@](O)(C5[C@H]6O)[C@](O)([C@@H](OC)C23)[C@@H]14 (some centres not stated)	3	-3	2	-1	3	0	·	·
COC(=O)C(O)(c1c(C)[nH]n(-c2ccccc2)c1=O)C(F)(F)F (configuration not stated)	6	7	2	1	9	1	·	·
CC1=NCCc2c1[nH]c1cc(O)ccc21	i	i	-417	i	i	80*	68*	71*
COC(=O)C1=C(c2cccc(OCc3ccccc3)c2)C[C@@H]2CC[C@H]1N2C(=O)NCc1cccc(OC)c1	2	7	-21	14	1	0	·	·
COc1ccc2c3c([nH]c2c1)C(C)=NCC3	i	i	3	i	i	54*	58*	72*
CN1CCC2(CC1)C(C#N)=C(N)NC(S)=C2C#N	-65	-16	-6	-43	-52	-1	·	·
CC(=O)N1CCC2(CC1)CC(=O)c1cc(OCC(=O)N3CCN(C)CC3)ccc1O2	i	-475	4	i	i	42*	63*	68*
